Screening data (PubChem)
Pf growth 48h: inhibits P. falciparum growth in the first generation, 48 h | P. falciparum luciferase growth in erythrocytes, 48 h | Potency, µM (highest dose often 28.7 µM), for inactives: at the highest dose activity change, negative = inhibition, hits mostly inhibitors | 310,000 compounds, 5.9% hits; note: potency is the fitted concentration of half-maximal effect; % is set by controls: 0 for no effect and ±100 for the full control effect
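Luciferase-expressing parasites in RBCs, 2% Hct / 0.1% parasitemia final; RPMI 1640 + 0.5% Albumax; 37 C, 5% CO2, one generation; luminescence read-out, lower signal = inhibition.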
Pf growth 96h: P. falciparum growth inhibition at 96 hour, primary screen for plastid delayed-death inhibitors; P. falciparum luciferase reporter growth, 96 h; Potency, µM (titrated, usually from 28.7 µM), inactives show at the highest dose activity change, negative = inhibition, actives largely listed as inhibitors; 320,000 compounds, 6.9% hits; note: potency is the fitted concentration of half-maximal effect; % is set by controls: 0 for no effect and ±100 for the full control effect
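Erythrocytes infected with luciferase-expressing P. falciparum were dispensed at 2% hematocrit and 0.05% parasitemia (final), then incubated with compounds 96 hours at 37 C in 5% CO2. Luminescence after detection reagent addition reported growth.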
AMA1 RON2 block: inhibitors of Plasmodium falciparum AMA1-RON2 interaction; 360,000 compounds, 0.2% hits; AlphaScreen AMA1-biotinylated RON2 peptide binding; Potency, µM (top dose mostly 58.2 µM), inactives show at the highest dose activity change, negative = inhibition, actives largely listed as inhibitors;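 note: potency is the fitted concentration of half-maximal effect; 0% = vehicle wells and -100% = peptide control; nearly all actives have a fitted effect of over 45% in size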
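AMA1 (3D7) with his tag at 25 nM final met compounds first, then biotinylated RON2 peptide at 25 nM; detection used donor plus acceptor beads, 10 µg/mL apiece, read by AlphaScreen after 30 min at room temperature.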
Shiga toxin inh: inhibitors of Shiga toxin in Vero cells | Vero cells, Shiga toxin protein synthesis inhibition reporter | inhibition, % at 38.7 µM | 290,000 compounds, 9.2% hits | AID 2315; in the data active = inhibition mostly above about 28%, no sharp cut-off; inactive = mostly below about 43%; note: 0% is about no effect
HCV inh: inhibitors of hepatitis C virus infection | Huh7.5.1 HCVcc-Cre infection, luciferase reporter, 44 h | Potency, µM (titrated, usually from 41.8 µM), inactives show at the highest dose activity change, negative = inhibition, usual class: inhibitors | 340,000 compounds, 3.4% hits; note: potency is the fitted concentration of half-maximal effect; % is set by controls: 0 for no effect and ±100 for the full control effect
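Seed cells (1,000/well) for 4 h; treat with compound and infect with HCVcc-Cre, moi about 0.5. Incubate 44 h, then detect luciferase activity.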
Cycloheximide cs: counter-screen for Shiga toxin inhibitors: cycloheximide protein synthesis inhibition. cell reporter, cycloheximide protein synthesis inhibition counterscreen. max response, %. 300,000 compounds, 12% hits; in the data active = max response mostly above about 13%, no sharp cut-off; inactive = mostly below about 14%; note: read at 38.3 µM for the half of the compounds with a filed dose; 0% is about no effect
Active calls of the source: *. This is a sample that favours compounds with a hit; in the whole collection about 21% have one here. Unless noted, calls come from the whole dose curve; as a rule, active = well fitted curve in the direction sought with a large enough effect; inconclusive = small, poorly fitted or top-dose-only effect, or another doubt; inactive = no such curve, though single readings can be large; an effect the other way counts as inactive or inconclusive.

Cc1ccc2nc(-c3ccc(NC(=O)Cc4cccs4)cc3)[nH]c2c1 was read as Pf growth 48h inconclusive, Pf growth 96h 4.1µM*, AMA1 RON2 block -8%, Shiga toxin inh 75, HCV inh 11µM* and Cycloheximide cs 30*.
O=C(CCCOc1ccc(Cl)cc1Cl)Nc1ccncc1 was read as Pf growth 96h -41%, AMA1 RON2 block 1%, Shiga toxin inh 25, HCV inh inconclusive and Cycloheximide cs 15*.
Screening COc1ncnc2c1cnn2-c1ccccc1 returned Pf growth 48h 75%, Pf growth 96h 110%, AMA1 RON2 block 7%, Shiga toxin inh 81*, HCV inh 15% and Cycloheximide cs 37*.
Screening Cc1ccc(C(=O)NCCCN2CCOCC2)c(Cl)c1 returned Pf growth 48h 4%, Pf growth 96h inconclusive, AMA1 RON2 block 0%, HCV inh 10% and Cycloheximide cs 17*.
For COc1ccccc1-c1nnc(-c2ccc(C)cc2)o1 the results were AMA1 RON2 block 10% and HCV inh inconclusive.
CCCCn1nnc(NC(=O)c2ccc(-c3cccc(Cl)c3)o2)n1 was read as Pf growth 48h -10%, Pf growth 96h 60%, AMA1 RON2 block -4%, Shiga toxin inh 68* and Cycloheximide cs 33*.
`CCc1ccc(C(=O)CSc2nc(N)cc(=O)[nH]2)cc1` gave Pf growth 48h 83%, Pf growth 96h 10µM*, AMA1 RON2 block 0%, Shiga toxin inh -17, HCV inh -5% and Cycloheximide cs 1.
For N#CC(C#N)=C1C=CC=CN1/C(=C\c1ccco1)C(=O)c1ccccc1 the results were Pf growth 48h inconclusive, Pf growth 96h inconclusive, AMA1 RON2 block -17%, Shiga toxin inh -6, HCV inh inconclusive and Cycloheximide cs -7.
CCCC(C(=O)Nc1ccc(S(=O)(=O)Nc2nccs2)cc1)c1ccccc1 (centres undefined) was read as Pf growth 48h 0%, Pf growth 96h 0%, AMA1 RON2 block -20% and HCV inh 2%.
`CN1/C(=C\C=C2/SC(=S)N(CC(=O)O)C2=O)C(C)(C)c2ccccc21` gave Pf growth 48h -4%, Pf growth 96h inconclusive, AMA1 RON2 block 20µM*, Shiga toxin inh -7, HCV inh 16% and Cycloheximide cs -3.
CCOC(=O)N1CCN(C(=O)CSc2nc(=O)n3ccc(C)cc3n2)CC1 was read as Pf growth 48h -17%, Pf growth 96h 16%, AMA1 RON2 block -1% and HCV inh 2%.
CC1(Oc2cccnc2Cl)CCN(Cc2ccc(OC(F)(F)F)cc2)C1 (centres undefined) was read as AMA1 RON2 block -5%.
`COc1cc(/C=C2/SC(=S)N(Cc3ccccc3)C2=O)ccc1O` gave Pf growth 48h inconclusive, Pf growth 96h inconclusive, AMA1 RON2 block -8%, Shiga toxin inh 35, HCV inh -11% and Cycloheximide cs -1.
For O=C(c1cc(COc2cccc3cnccc23)on1)N1CCC(c2ccccc2Cl)C1 (centres undefined) the results were Pf growth 48h inconclusive, Pf growth 96h 12%, AMA1 RON2 block -11%, Shiga toxin inh 20, HCV inh inconclusive and Cycloheximide cs -3.
For Cc1ccc(-n2nc3c(n2)/C(=N/O)CC/C3=N\O)cc1 the results were Pf growth 48h inactive, Pf growth 96h inactive, AMA1 RON2 block -4%, Shiga toxin inh 48*, HCV inh -29% and Cycloheximide cs 44*.
For CCCc1c(C)[nH]c2ccc(C(=O)O)cc2c1=S the results were Pf growth 48h 21%, Pf growth 96h -3%, AMA1 RON2 block -17%, Shiga toxin inh 14, HCV inh 11% and Cycloheximide cs -2.
`Cc1ccc(C2=NN(C(=O)CN3CCN(C4CCS(=O)(=O)C4)CC3)C(c3ccco3)C2)cc1` (centres undefined) gave Pf growth 48h -26%, Pf growth 96h 1%, AMA1 RON2 block -8% and HCV inh inconclusive.
`C=CCn1c(O)c(N=NC(=S)Nc2ccc(OC)c(Cl)c2)c2ccccc21` gave Pf growth 48h 3.7µM*, Pf growth 96h -19%, AMA1 RON2 block 2%, Shiga toxin inh 16, HCV inh inconclusive and Cycloheximide cs -3.
`COc1ccc(N(CC(=O)Nc2cc(C)ccc2C)S(=O)(=O)c2ccccc2[N+](=O)[O-])c(OC)c1` gave Pf growth 48h 2.9µM*, Pf growth 96h 38%, AMA1 RON2 block 6%, Shiga toxin inh -15, HCV inh -20% and Cycloheximide cs 7.
For Cc1ccc(-c2csc(N/N=C/C=C/c3ccccc3)n2)cc1 the results were Pf growth 48h inconclusive, Pf growth 96h 0%, AMA1 RON2 block 34%, Shiga toxin inh 49, HCV inh -16% and Cycloheximide cs 16*.
`COc1cccc(CN(C)CC2CCCN(CCc3ccccc3C)C2)c1` (centres undefined) gave Pf growth 48h 5%, Pf growth 96h inconclusive, AMA1 RON2 block -5%, Shiga toxin inh -10, HCV inh 11µM* and Cycloheximide cs -3.
`Cc1cc(C)n(-c2nc(-c3ccc(Cl)cc3)cs2)n1` gave Pf growth 48h 59%, AMA1 RON2 block -1%, Shiga toxin inh 5, HCV inh 6% and Cycloheximide cs 9.
Screening CCC(=O)N1CCCC(C)(C(=O)Nc2ccc3scnc3c2)C1 (centres undefined) returned AMA1 RON2 block -2%.
O=C(Nc1nc(-c2ccc3c(c2)OCO3)cs1)C1CC1 was read as Pf growth 48h 65%, Pf growth 96h 94%, AMA1 RON2 block -4%, Shiga toxin inh 66*, HCV inh -2% and Cycloheximide cs 44*.
O=C(c1c(F)cccc1F)N1CCCC(c2nc(-c3ccc(F)cc3)no2)C1 (centres undefined) was read as Pf growth 48h 38%, Pf growth 96h 142%, AMA1 RON2 block 0%, HCV inh inconclusive and Cycloheximide cs 24*.
O=C(NNC(=O)c1ccncc1)Nc1cc(Cl)ccc1Cl was read as AMA1 RON2 block 67% and HCV inh 0%.
`CCC(C)Sc1cccc(-c2nc3cc(C)ccn3c2NCc2ccccc2)c1` (centres undefined) gave Pf growth 48h inconclusive, Pf growth 96h inconclusive, AMA1 RON2 block 19% and HCV inh inconclusive.
